# Data as given in PubChem BioAssay AID624202 (National Center for Advancing Translational Sciences (NCATS), 2012).
# The campaign covered roughly 380,000 compounds. About 4,000 (1.1%) were called active. Not shown: some 3% with an inconclusive outcome. Calls come from the whole dose curve; as a rule, active = well fitted activation curve with a large enough effect; inconclusive = small, poorly fitted or top-dose-only effect; inactive = no such curve, though single readings can be large or run the other way. Many of the other results were omitted from the sample, so actives are more common in it than they were.
# Test: qHTS Assay to Identify Small Molecule Activators of BRCA1 Expression; note: nearly all actives have a fitted effect of over 80% in size
# Conditions: MCF7-BRCA1-FFLuc reporter, luminescence, 48 h
# Text: Functionally, BRCA1 has been implicated in a wide array of cellular activities, including DNA damage repair, cell-cycle checkpoint control, growth inhibition, apoptosis, transcriptional regulation, chromatin remodeling, protein ubiquitylation, and mammary stem cell self-renewal and differentiation. Reduction in BRCA1 levels is associated with an increase in tumor growth and resistance to anti-estrogenic agents, such as tamoxifen, while an increase in BRCA1 expression leads to cell growth arrest and apoptosis. […] The frequent loss of BRCA1 expression in invasive breast cancers in the absence of somatic mutation has been attributed to numerous mechanisms, including hypermethylation of the BRCA1 promoter, exaggerated ubiquitylation of BRCA1 protein, and improper intracellular localization. […]
# 5microl of MCF7-BRCA1-FFLuc cell suspension (400 cells/microl in phenol-red free MEM) are dispensed into Greiner white solid bottom 1536-well assay plates, yielding a final well density of 2000 cells/well. […] The NCGC in-house luciferase substrate reagent, Buglite, is then added (2.5microl) and plates incubated for 15 minutes, before being transferred to a ViewLux high-throughput CCD imager (PerkinElmer) wherein single end-point measurements of luminescence are acquired using a clear filter. […]
# Potency is the fitted concentration of half-maximal effect.
row,Structure (SMILES),Potency
1,O=C(OCC(=O)c1cccs1)C1=COCCO1,15.8 µM (active)
